PubChem BioAssay (NCATS)
Records with an inconclusive call do not appear. Active and inactive are the calls of the source. The call rests on the fitted dose curve; in most records, active means well fitted curve in the direction sought with a large enough effect; inconclusive means small, poorly fitted or top-dose-only effect, or another doubt; inactive means no such curve, though single readings can be large; an effect the other way counts as inactive or inconclusive.

Columns and labels:
[1] = NS1 protein of Zika virus - qHTS assay to identify small molecule inhibitors in human HEK 293 cells (AID 1347053); further: nearly all actives have a fitted effect of over 55% in size
Method in brief: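 HEK 293 cells pretreated with compound for 1 h, then infected with ZIKV MR766 (MOI 0.5) for 24 h at 37 C. NS1 detected by TR-FRET with two anti-NS1 antibodies; normalized to uninfected (0%) and infected (100%) wells.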

[2] = qHTS of pediatric cancer cell lines to identify multiple opportunities for drug repurposing: Primary screen for TC32 cells (AID 1347089); further: nearly all actives have a fitted effect of over 60% in size
Method in brief: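 Measured quantity: luminescence from CellTiter-Glo, reflecting metabolically active TC32 cells following 48 h of compound. Curves came straight from multi-point titrations, with 8 or 11 points in primary and 11 in confirmatory screening.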

[3] = qHTS of pediatric cancer cell lines to identify multiple opportunities for drug repurposing: Primary screen for DAOY cells (AID 1347090); further: nearly all actives have a fitted effect of over 55% in size
Method in brief: (§1)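 Viability measured as metabolically active cells via CellTiter-Glo luminescence following 48 hours of compound exposure, 11-point dilutions in confirmatory testing. 500-1,000 cells/well plated 5 hours before dosing; controls were DMSO and 2.3 µM bortezomib.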

[4] = qHTS of pediatric cancer cell lines to identify multiple opportunities for drug repurposing: Primary screen for SJ-GBM2 cells (AID 1347091)
Method in brief: as §1

[5] = qHTS of pediatric cancer cell lines to identify multiple opportunities for drug repurposing: Primary screen for A673 cells (AID 1347092); further: nearly all actives have a fitted effect of over 45% in size
Method in brief: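 Cells are plated, rested 5 h, dosed by pintool, incubated 48 h, then lysed with CellTiter-Glo and read by luminescence. DMSO is the neutral control; bortezomib at 2.3 uM final is the positive control.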

[6] = qHTS of pediatric cancer cell lines to identify multiple opportunities for drug repurposing: Primary screen for SK-N-MC cells (AID 1347093)
Method in brief: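 Metabolically active cells were quantified by ATP-dependent luminescence (CellTiter-Glo, 15 min at room temperature) following 48 h treatment. Cells had been plated at 500-1,000 per well and settled for 5 h beforehand.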
Potency means the concentration at half of the fitted maximal effect.

In the case of `O=C(C=CC#Cc1cccc(NS(=O)(=O)c2ccccc2)c1)NO`, the Potency [1] is reported as 13.2 µM (active), the Potency [2] is reported as 7.39 µM (active) and the Potency [3] is reported as 2.96 µM (active). For the same compound, the Potency [4] was 1.66 µM (active), the Potency [5] was 1.48 µM (active) and the Potency [6] was 0.59 µM (active).
For `CCC(C(=O)O)C1CCC(C)C(C(C)C(O)C(C)C(=O)C(CC)C2OC3(C=CC(O)[C@@]4(CC[C@](C)(C5CC[C@@](O)(CC)C(C)O5)O4)O3)C(C)CC2C)O1` (stereo not given in full), the Potency [1] was 1.66 µM (active), the Potency [2] was 5.23 µM (active) and the Potency [3] was 11.8 µM (active). For the same compound, the Potency [4] was 11.8 µM (active), the Potency [5] was 2.35 µM (active) and the Potency [6] was 0.187 µM (active).
With `Oc1cc2c(cc1O)C1c3ccc(O)c(O)c3OCC1(O)C2` (stereo not given) the Potency [1] was “inactive”, the Potency [2] was “inactive” and the Potency [3] was “inactive”. For the same compound, the Potency [4] was “inactive” and the Potency [5] was “inactive”.
With `O=C(Nc1cccc(Nc2ncc(Br)c(NCCc3cnc[nH]3)n2)c1)N1CCCC1` the Potency [1] was 10.5 µM (active), the Potency [2] was 0.93 µM (active) and the Potency [3] was 18.7 µM (active). The Potency [4] was 5.9 µM (active), the Potency [5] was 11.8 µM (active) and the Potency [6] was 0.332 µM (active).
With `CC(C)C[C@H](NC(=O)CNC(=O)c1cc(Cl)ccc1Cl)B1OC(=O)CC(CC(=O)O)(C(=O)O)O1` (stereo not given in full) the Potency [1] was 0.209 µM (active), the Potency [2] was 2.94 µM (active) and the Potency [3] was 0.148 µM (active). The Potency [4] was 0.148 µM (active), the Potency [5] was 0.0118 µM (active) and the Potency [6] was 0.0833 µM (active).
For `CC(=O)[C@]1(O)Cc2c(O)c3c(c(O)c2[C@@H](O[C@H]2C[C@H](N)[C@@H](O)[C@H](C)O2)C1)C(=O)c1ccccc1C3=O`, the Potency [1] was 1.05 µM (active), the Potency [2] was 0.587 µM (active) and the Potency [3] was 0.935 µM (active). The Potency [4] was 0.0833 µM (active), the Potency [5] was 0.148 µM (active) and the Potency [6] was 0.118 µM (active).
